Measured values taken from PubChem BioAssay (EPA / NIEHS).
Activity calls are given as the source filed them. Rule for the calls: active = hit-call score of the fitted dose curve at least 0.9, where 1 is the maximum; inactive = score below 0.9.

Target: Estrogen receptor (Homo sapiens) (UniProt P03372)
Assay: OT_ERa_GFPERaERE_0480: Odyssey Thera (OT) 8-hour HeLa Transcription Induction Assay for Estrogen Receptor (AID 2283381)
Method: OT_ERa_GFPERaERE_0480 is a cell-based, single-readout assay that uses HeLa, a human cervix cell line, with measurements taken at 8 hours after chemical dosing in a 384-well plate.OT_ERa_GFPERaERE_0480 is one of one assay component(s) measured or calculated from the OT_ERa_GFPERaERE_0480 assay. It is designed to make measurements of fluorescent protein induction, a form of inducible reporter, as detected with optical microscopy: fluorescence microscopy signals by Microscopy technology.Data from the assay component OT_ERa_GFPERaERE_0480 was analyzed into 1 assay endpoint. This assay endpoint, OT_ERa_EREGFP_0480, was analyzed in the positive analysis fitting direction relative to DMSO as the negative control and baseline of activity. Using a type of inducible reporter, measures of receptor for gain-of-signal activity can be used to understand the reporter gene at the pathway-level as they relate to the gene ESR1. Furthermore, this assay endpoint can be referred to as a primary readout, because the performed assay has only produced 1 assay endpoint. To generalize the intended target to other relatable targets, this assay endpoint is annotated to the nuclear receptor intended target family, where the subfamily is steroidal.
All assay endpoints are quantified using high content image analysis algorithms.

Estrogen receptor (Homo sapiens), sequence (P03372 whole entry, looked up): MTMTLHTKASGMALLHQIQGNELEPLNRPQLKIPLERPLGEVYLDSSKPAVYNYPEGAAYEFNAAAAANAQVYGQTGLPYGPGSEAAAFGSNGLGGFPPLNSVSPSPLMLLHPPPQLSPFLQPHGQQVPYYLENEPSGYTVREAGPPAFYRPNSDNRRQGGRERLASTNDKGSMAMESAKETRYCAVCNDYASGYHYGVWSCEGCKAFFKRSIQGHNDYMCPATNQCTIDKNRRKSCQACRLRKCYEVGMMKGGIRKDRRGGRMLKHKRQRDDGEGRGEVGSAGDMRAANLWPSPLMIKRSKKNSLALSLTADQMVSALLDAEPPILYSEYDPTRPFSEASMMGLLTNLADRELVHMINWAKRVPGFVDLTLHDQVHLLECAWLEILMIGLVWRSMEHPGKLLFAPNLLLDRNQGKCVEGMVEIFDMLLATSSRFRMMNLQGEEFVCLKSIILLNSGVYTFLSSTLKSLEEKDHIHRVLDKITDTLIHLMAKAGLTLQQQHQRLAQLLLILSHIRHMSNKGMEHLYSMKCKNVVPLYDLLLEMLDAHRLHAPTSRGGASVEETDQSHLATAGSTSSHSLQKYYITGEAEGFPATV

Row | Compound | outcome | AC50
1 | CCC1COC(=O)O1 (stereo not given) | inactive | 
2 | CCCCCCCOC(=O)c1ccc(O)cc1 |  | 3.39 µM (active)
3 | Cc1cc(C)n(CO)n1 | inactive | 
4 | CN(C)c1ccc2nc3ccc(=[N+](C)C)cc-3sc2c1 |  | 40.6 µM (active)
5 | Cc1c(C(=O)c2c[nH]n(C)c2=O)ccc(S(C)(=O)=O)c1C1=NOCC1 | inactive | 
6 | NC(=O)Nc1ccccc1 | inactive | 
7 | CC12CCC(CC1)C(C)(C)O2 | inactive | 
8 | CCCCCC[C@@H](O)C/C=C\CCCCCCCC(=O)OCC(O)CO (stereo not given in full) | inactive | 
9 | CC(CCC(=O)O)(c1ccc(O)cc1)c1ccc(O)cc1 |  | 47.1 µM (active)
10 | Fc1ccc(Br)cc1 | inactive | 
11 | CCCCCCO | inactive | 
12 | N#Cc1ccc(C(c2ccc(C#N)cc2)n2cncn2)cc1 | inactive | 
13 | CCC(C)(O)CCCC(C)C (stereo not given) | inactive | 
14 | C=C[C@@]1(C)CC(=O)[C@]2(O)[C@@]3(C)[C@@H](O)CCC(C)(C)[C@@H]3[C@H](O)[C@H](OC(C)=O)[C@@]2(C)O1 |  | 89.1 µM (active)
15 | N#Cc1ccc(C2CCCc3cncn32)cc1 (stereo not given) |  | 18.2 µM (active)
16 | CO[Si](C)(C)OC | inactive | 
17 | CCCCCCC=O | inactive | 
18 | C1CNCCN1 | inactive | 
19 | CCCCNC(=S)NCCCC | inactive | 
20 | C/C=C/C=C/CCCCCCCO | inactive | 

Row | Compound | outcome | AC50
21 | CCCCCCCCCC[N+](C)(CCCCCCCCCC)CCC[Si](OC)(OC)OC |  | 24.1 µM (active)
22 | O=S(=O)(O)c1ccc(N=Nc2c(O)ccc3ccccc23)cc1 | inactive | 
23 | CCOC(=O)C1=NOC(c2ccccc2)(c2ccccc2)C1 | inactive | 
24 | CCCCCC(=O)OCC | inactive | 
25 | C=CCOC(=O)c1ccc(C(=O)OCC=C)c(C(=O)OCC=C)c1 | inactive | 
26 | O=C(O)/C=C/c1ccccc1 |  | 23.4 µM (active)
27 | O=C(OCc1ccccc1)c1ccc(O)cc1 | inactive | 
28 | CCCCCCCCCCCC(=O)N(C)CC(=O)O | inactive | 
29 | CCCCC(CC)COC(=O)/C=C/c1ccc(OC)cc1 (stereo not given) | inactive | 
30 | Oc1ccc(-c2ccccc2)c(Cl)c1 |  | 91 µM (active)
31 | CC(C)(c1ccccc1)c1ccc(Nc2ccc(C(C)(C)c3ccccc3)cc2)cc1 | inactive | 
32 | C=C[Si](OCCOC)(OCCOC)OCCOC | inactive | 
33 | O=C(O)C1CCC(C(=O)O)CC1 (stereo not given) | inactive | 
34 | O=C(O)CCC(=O)O | inactive | 
35 | O=C(Nc1ccccc1)c1cc(Cl)ccc1O | inactive | 
36 | CCCCCCOc1ccc(N)cc1 | inactive | 
37 | O=C(O)c1cc(O)c2ccccc2c1O |  | 18.1 µM (active)
38 | COC(=O)c1ccccc1C | inactive | 
39 | O=C(O)CC(C(=O)O)S(=O)(=O)O (stereo not given) | inactive | 
40 | C=C1C[C@H]2[C@@H]3C=C(C)C4=CC(=O)CC[C@]4(C)[C@H]3CC[C@]2(C)[C@@]1(OC(C)=O)C(C)=O | inactive | 
